# In PubChem BioAssay AID1159580 (chemical genetic matrix, 2015):
# “And” between values parts separate entries of the source, which are not always exact repeats. Equal entries are not always repeated. Screen size: about 5,500 compounds; about 2,000 (36%) were called active. Roughly 18% stayed inconclusive and do not appear here. This is one part of the list. Values without a mark were called inactive. No stated cut-off is given here; in the data, active means normalized growth mostly below about 0.91 (no sharp cut-off); inconclusive means no clear call, values can overlap the other calls; inactive means mostly above about 0.92.
# Experiment: chemical genetic growth profiling, strain panel (AID 1159580);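 further: tested at 20 µM; growth read once vehicle control cultures reached saturation at 30 °C; 1 = growth at the plate median or of vehicle wells; lower values mean less growth of the strain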
# Settings: S. cerevisiae deletion strains, growth OD
smiles,measurement,setting,value
Cc1ccc(N(CC2=NCCN2)c2cccc(O)c2)cc1,normalized growth,"locus YAL013W, strain DEP1, hits give low values",0.994 and 0.986
same,normalized growth,"locus YAL021C, strain ccr4, hits give low values",1.01
same,normalized growth,"locus YAL026C, strain drs2, hits give low values",1.02
same,normalized growth,"locus YAL030W, strain snc1, hits give low values",1.02
same,normalized growth,"locus YAL040C, strain CLN3, hits give low values",1.01
same,normalized growth,"locus YBL061C, strain skt5, hits give low values",0.998
same,normalized growth,"locus YBR009C, strain hhf1, hits give low values",1.02
same,normalized growth,"locus YBR021W, strain FUR4, hits give low values",0.991
same,normalized growth,"locus YBR023C, strain chs3, hits give low values",1.02
same,normalized growth,"locus YBR171W, strain sec66, hits give low values",1.01
same,normalized growth,"locus YBR229C, strain ROT2, hits give low values",1
same,normalized growth,"locus YBR231C, strain swc5, hits give low values",1.01
same,normalized growth,"locus YBR279W, strain paf1, hits give low values",1.01
same,normalized growth,"locus YCL011C, strain gbp2, hits give low values",1.02
same,normalized growth,"locus YCL016C, strain dcc1, hits give low values",0.998
same,normalized growth,"locus YCL029C, strain bik1, hits give low values",1.01
same,normalized growth,"locus YCL061C, strain MRC1 (second series), hits give low values",0.992
same,normalized growth,"locus YCL069W, strain vba3, hits give low values",1.02
same,normalized growth,"locus YCR088W, strain abp1, hits give low values",1.01
same,normalized growth,"locus YDL005C, strain med2, hits give low values",1.02
same,normalized growth,"locus YDL035C, strain GPR1, hits give low values",0.985
same,normalized growth,"locus YDL040C, strain nat1, hits give low values",1.01
same,normalized growth,"locus YDL074C, strain BRE1, hits give low values",0.908
same,normalized growth,"locus YDL101C, strain DUN1, hits give low values",0.983
same,normalized growth,"locus YDL134C, strain PPH21, hits give low values",0.994
same,normalized growth,"locus YDL185W, strain tfp1, hits give low values",1.02
same,normalized growth,"locus YDL192W, strain arf1, hits give low values",1.01
same,normalized growth,"locus YDR001C, strain nth1, hits give low values",1.01
same,normalized growth,"locus YDR069C, strain doa4, hits give low values",0.998
same,normalized growth,"locus YDR101C, strain arx1, hits give low values",0.985
same,normalized growth,"locus YDR137W, strain rgp1, hits give low values",1.02
same,normalized growth,"locus YDR150W, strain NUM1, hits give low values",1.01
same,normalized growth,"locus YDR159W, strain sac3, hits give low values",1
same,normalized growth,"locus YDR162C, strain NBP2, hits give low values",0.976
same,normalized growth,"locus YDR195W, strain ref2",1.02
same,normalized growth,"locus YDR297W, strain sur2, hits give low values",1.02
same,normalized growth,"locus YDR318W, strain mcm21, hits give low values",0.991
same,normalized growth,"locus YDR334W, strain swr1, hits give low values",1.04
same,normalized growth,"locus YDR335W, strain msn5, hits give low values",1.03
same,normalized growth,"locus YDR363W, strain ESC2, hits give low values",1.06
same,normalized growth,"locus YDR388W, hits give low values",1.01
same,normalized growth,"locus YDR392W, strain spt3, hits give low values",0.95
same,normalized growth,"locus YDR502C, strain sam2, hits give low values",0.977
same,normalized growth,"locus YEL003W, strain gim4, hits give low values",1.03
same,normalized growth,"locus YEL037C, strain rad23, hits give low values",1.03
same,normalized growth,"locus YEL061C, strain CIN8 (second series), hits give low values",1.02
same,normalized growth,"locus YEL061C, strain CIN8, hits give low values",1.04
same,normalized growth,"locus YER002W, strain NOP16, hits give low values",1.01
same,normalized growth,"locus YER015W, strain faa2, hits give low values",1.02
same,normalized growth,"locus YER016W, strain bim1, hits give low values",1.02
same,normalized growth,"locus YER110C, hits give low values",1.03
same,normalized growth,"locus YER111C, strain swi4, hits give low values",1.02
same,normalized growth,"locus YER155C, strain BEM2 (second series), hits give low values",0.929
same,normalized growth,"locus YER155C, strain BEM2, hits give low values",1.01
same,normalized growth,"locus YER167W, strain BCK2, hits give low values",0.972
same,normalized growth,"locus YFR010W, strain ubp6, hits give low values",1.02
same,normalized growth,"locus YGL078C, strain dbp3, hits give low values",0.995
same,normalized growth,"locus YGL086W, strain mad1, hits give low values",1.02
same,normalized growth,"locus YGL167C, strain pmr1, hits give low values",1.02
same,normalized growth,"locus YGL173C, strain kem1, hits give low values",1.01
same,normalized growth,"locus YGL227W, strain vid30, hits give low values",1.03
same,normalized growth,"locus YGL240W, strain doc1, hits give low values",0.972
same,normalized growth,"locus YGL248W, strain PDE1, hits give low values",0.997
same,normalized growth,"locus YGL253W, strain hxk2, hits give low values",1.02
same,normalized growth,"locus YGR078C, strain PAC10, hits give low values",0.972 and 1.01
same,normalized growth,"locus YGR135W, strain pre9, hits give low values",0.976
same,normalized growth,"locus YGR229C, strain SMI1, hits give low values",0.912 and 0.979
same,normalized growth,"locus YGR252W, strain gcn5, hits give low values",0.926
same,normalized growth,"locus YHR013C, strain ard1, hits give low values",1
same,normalized growth,"locus YHR027C, strain rpn1, hits give low values",1.01
same,normalized growth,"locus YHR030C, strain SLT2, hits give low values",1.01 and 1.04
same,normalized growth,"locus YHR079C, strain IRE1 (second series), hits give low values",0.99
same,normalized growth,"locus YHR079C, strain IRE1, hits give low values",1.05
same,normalized growth,"locus YHR094C, strain hxt1, hits give low values",1
same,normalized growth,"locus YHR129C, strain ARP1, hits give low values",0.984
same,normalized growth,"locus YHR142W, strain chs7, hits give low values",1.02
same,normalized growth,"locus YHR200W, strain rpn10, hits give low values",1
same,normalized growth,"locus YIL066C, strain RNR3, hits give low values",1.01
same,normalized growth,"locus YIL073C, strain SPO22, hits give low values",1.1
same,normalized growth,"locus YIL125W, strain kgd1, hits give low values",0.993
same,normalized growth,"locus YIR030C, strain dcg1, hits give low values",1.01
same,normalized growth,"locus YJL092W, strain hpr5, hits give low values",1.02
same,normalized growth,"locus YJL095W, strain BCK1 (second series), hits give low values",1.01
same,normalized growth,"locus YJL095W, strain BCK1, hits give low values",0.905 and 1.04
same,normalized growth,"locus YJL115W, strain asf1, hits give low values",1.03
same,normalized growth,"locus YJL129C, strain trk1, hits give low values",1.02
same,normalized growth,"locus YJL134W, strain LCB3, hits give low values",1.01
same,normalized growth,"locus YJL154C, strain vps35, hits give low values",1.03
same,normalized growth,"locus YJL164C, strain tpk1, hits give low values",1
same,normalized growth,"locus YJL166W, strain qcr8, hits give low values",0.993
same,normalized growth,"locus YJL168C, strain set2, hits give low values",1.01
same,normalized growth,"locus YJL187C, strain SWE1 (second series), hits give low values",0.993
same,normalized growth,"locus YJL187C, strain SWE1, hits give low values",1.01
same,normalized growth,"locus YJR043C, strain POL32, hits give low values",0.85 (active)
same,normalized growth,"locus YJR066W, strain TOR1, hits give low values",0.978
